Key:
Experiment in all cases: log2 ratio of Biotin-Ahx-Ub-VS probe labelling (fragment/DMSO); higher = less target engagement (more negative = stronger competition), active = hit call of the paper (q ≤ 0.05, log2 ratio ≤ -1)
Settings in all cases: compound concentration: 200 uM; treatment time: 3 h
USP34 = USP34 (UniProt Q70CQ2)
How it was run: (§1)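 Average log2 ratios of fragment over vehicle were obtained by unpaired t-test from global-median-normalised Spectronaut label-free quantities. Proteins with ≥2 unique peptides were included. HEK293T lysate (495 µg per sample) was treated in triplicate with fragment at 200 µM or vehicle for 3 h, then with Biotin-Ahx-Ub-VS at 0.5 µM final for 1 h, and labelled DUBs were NeutrAvidin-enriched and run by diaPASEF LC-MS/MS.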

USP36 = molecular target: T1, USP36 (UniProt Q9P275)
T1 sequence (whole entry): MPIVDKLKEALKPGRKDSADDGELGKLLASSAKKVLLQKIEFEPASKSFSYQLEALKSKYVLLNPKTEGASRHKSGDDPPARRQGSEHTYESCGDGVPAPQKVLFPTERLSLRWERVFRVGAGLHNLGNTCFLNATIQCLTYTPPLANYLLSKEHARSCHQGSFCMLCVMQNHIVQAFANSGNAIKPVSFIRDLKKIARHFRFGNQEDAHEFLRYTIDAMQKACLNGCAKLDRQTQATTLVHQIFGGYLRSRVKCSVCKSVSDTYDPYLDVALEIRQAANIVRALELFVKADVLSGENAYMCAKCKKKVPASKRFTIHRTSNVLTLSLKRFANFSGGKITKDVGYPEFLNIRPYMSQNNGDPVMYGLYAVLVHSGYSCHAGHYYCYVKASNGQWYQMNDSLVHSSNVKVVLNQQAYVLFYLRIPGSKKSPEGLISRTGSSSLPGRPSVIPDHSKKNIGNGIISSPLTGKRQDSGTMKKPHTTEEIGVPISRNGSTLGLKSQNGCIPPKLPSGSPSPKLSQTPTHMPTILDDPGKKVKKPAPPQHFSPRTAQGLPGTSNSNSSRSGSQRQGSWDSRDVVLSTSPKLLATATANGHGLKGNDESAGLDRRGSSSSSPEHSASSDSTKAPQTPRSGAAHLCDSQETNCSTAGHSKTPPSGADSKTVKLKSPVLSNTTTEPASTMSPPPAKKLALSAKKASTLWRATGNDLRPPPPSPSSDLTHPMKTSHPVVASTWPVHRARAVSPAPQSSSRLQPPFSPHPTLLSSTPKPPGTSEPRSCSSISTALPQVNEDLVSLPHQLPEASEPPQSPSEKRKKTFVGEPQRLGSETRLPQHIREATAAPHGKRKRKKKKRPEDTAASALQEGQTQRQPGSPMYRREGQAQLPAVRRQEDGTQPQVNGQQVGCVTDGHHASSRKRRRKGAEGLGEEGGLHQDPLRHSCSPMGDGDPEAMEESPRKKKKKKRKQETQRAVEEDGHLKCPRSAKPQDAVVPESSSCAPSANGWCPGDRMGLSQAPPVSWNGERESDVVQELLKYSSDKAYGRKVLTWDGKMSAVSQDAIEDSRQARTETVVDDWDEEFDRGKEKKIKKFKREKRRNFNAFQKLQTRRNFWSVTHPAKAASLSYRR
How it was run: as §1

USP38 = molecular target: T2, USP38 (UniProt Q8NB14)
T2 sequence (whole entry): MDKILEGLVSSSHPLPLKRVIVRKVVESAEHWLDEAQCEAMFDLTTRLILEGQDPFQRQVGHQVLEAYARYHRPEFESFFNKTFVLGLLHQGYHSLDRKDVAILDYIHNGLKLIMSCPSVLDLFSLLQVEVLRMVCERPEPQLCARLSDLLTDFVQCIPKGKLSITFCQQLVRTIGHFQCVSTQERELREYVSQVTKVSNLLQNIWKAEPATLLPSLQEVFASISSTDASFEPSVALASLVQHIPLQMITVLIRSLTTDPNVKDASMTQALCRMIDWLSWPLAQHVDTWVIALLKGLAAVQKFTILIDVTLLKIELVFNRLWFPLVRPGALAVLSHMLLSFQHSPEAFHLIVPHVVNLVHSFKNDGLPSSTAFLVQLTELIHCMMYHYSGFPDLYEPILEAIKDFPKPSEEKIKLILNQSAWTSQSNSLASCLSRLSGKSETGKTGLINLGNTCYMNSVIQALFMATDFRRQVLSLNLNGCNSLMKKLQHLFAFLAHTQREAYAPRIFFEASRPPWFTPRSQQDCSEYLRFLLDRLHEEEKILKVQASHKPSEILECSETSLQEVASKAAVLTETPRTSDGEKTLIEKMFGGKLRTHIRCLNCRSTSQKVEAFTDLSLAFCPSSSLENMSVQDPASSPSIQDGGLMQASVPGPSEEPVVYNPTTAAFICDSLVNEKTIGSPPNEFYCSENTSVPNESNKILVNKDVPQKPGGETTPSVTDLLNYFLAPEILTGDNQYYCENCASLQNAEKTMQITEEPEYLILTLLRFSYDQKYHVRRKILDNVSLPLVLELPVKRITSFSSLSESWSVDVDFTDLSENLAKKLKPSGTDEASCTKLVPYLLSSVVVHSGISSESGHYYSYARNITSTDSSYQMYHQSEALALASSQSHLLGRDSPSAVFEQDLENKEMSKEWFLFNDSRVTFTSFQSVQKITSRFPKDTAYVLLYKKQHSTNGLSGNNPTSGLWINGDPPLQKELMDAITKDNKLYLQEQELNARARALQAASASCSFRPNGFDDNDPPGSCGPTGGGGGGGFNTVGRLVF
How it was run: as §1

USP39 = molecular target: T3, USP39 (UniProt Q53GS9)
T3 sequence (whole entry): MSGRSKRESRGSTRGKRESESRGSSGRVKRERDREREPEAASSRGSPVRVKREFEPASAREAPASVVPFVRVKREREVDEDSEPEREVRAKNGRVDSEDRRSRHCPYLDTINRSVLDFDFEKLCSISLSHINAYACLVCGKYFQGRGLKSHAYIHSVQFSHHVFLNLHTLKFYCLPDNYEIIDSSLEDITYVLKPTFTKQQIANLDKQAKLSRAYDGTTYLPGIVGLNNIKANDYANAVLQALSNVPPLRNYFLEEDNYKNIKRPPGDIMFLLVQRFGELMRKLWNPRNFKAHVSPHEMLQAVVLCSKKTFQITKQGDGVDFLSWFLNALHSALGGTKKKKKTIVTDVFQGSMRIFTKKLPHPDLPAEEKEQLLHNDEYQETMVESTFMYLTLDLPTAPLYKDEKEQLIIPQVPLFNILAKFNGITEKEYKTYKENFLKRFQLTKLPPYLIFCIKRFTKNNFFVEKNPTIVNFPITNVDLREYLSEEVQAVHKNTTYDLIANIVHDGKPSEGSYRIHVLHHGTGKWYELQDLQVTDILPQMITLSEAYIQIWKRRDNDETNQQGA
How it was run: as §1

USP4 = molecular target: T4, USP4 (UniProt Q13107)
T4 sequence (whole entry): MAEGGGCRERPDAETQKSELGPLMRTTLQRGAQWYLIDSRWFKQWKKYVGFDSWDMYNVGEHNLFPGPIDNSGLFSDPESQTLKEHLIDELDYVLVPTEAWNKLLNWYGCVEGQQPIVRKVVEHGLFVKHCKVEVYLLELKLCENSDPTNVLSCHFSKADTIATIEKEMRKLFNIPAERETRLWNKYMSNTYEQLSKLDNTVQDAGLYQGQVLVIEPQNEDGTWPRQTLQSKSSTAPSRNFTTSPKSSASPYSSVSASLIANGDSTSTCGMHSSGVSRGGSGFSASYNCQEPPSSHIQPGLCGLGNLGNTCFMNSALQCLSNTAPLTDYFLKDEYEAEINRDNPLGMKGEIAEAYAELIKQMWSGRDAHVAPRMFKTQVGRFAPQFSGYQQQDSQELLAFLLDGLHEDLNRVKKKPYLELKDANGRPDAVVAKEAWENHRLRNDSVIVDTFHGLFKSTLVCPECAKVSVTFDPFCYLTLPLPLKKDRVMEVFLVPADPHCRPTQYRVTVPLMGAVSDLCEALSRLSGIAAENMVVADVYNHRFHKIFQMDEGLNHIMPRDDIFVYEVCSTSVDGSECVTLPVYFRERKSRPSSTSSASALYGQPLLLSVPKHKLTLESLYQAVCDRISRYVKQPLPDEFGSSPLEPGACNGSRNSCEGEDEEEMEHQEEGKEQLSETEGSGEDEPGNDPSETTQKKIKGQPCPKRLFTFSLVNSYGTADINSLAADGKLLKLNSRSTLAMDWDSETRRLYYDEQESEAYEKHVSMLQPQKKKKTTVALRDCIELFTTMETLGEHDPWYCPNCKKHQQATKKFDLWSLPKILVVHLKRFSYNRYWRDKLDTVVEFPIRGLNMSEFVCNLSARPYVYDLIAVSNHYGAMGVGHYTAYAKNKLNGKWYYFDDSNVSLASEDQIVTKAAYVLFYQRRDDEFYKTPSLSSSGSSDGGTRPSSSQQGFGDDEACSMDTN
How it was run: as §1

Measured: log2 ratio of Biotin-Ahx-Ub-VS probe labelling

USP34, sequence (Q70CQ2 whole entry, the tested form may be a part): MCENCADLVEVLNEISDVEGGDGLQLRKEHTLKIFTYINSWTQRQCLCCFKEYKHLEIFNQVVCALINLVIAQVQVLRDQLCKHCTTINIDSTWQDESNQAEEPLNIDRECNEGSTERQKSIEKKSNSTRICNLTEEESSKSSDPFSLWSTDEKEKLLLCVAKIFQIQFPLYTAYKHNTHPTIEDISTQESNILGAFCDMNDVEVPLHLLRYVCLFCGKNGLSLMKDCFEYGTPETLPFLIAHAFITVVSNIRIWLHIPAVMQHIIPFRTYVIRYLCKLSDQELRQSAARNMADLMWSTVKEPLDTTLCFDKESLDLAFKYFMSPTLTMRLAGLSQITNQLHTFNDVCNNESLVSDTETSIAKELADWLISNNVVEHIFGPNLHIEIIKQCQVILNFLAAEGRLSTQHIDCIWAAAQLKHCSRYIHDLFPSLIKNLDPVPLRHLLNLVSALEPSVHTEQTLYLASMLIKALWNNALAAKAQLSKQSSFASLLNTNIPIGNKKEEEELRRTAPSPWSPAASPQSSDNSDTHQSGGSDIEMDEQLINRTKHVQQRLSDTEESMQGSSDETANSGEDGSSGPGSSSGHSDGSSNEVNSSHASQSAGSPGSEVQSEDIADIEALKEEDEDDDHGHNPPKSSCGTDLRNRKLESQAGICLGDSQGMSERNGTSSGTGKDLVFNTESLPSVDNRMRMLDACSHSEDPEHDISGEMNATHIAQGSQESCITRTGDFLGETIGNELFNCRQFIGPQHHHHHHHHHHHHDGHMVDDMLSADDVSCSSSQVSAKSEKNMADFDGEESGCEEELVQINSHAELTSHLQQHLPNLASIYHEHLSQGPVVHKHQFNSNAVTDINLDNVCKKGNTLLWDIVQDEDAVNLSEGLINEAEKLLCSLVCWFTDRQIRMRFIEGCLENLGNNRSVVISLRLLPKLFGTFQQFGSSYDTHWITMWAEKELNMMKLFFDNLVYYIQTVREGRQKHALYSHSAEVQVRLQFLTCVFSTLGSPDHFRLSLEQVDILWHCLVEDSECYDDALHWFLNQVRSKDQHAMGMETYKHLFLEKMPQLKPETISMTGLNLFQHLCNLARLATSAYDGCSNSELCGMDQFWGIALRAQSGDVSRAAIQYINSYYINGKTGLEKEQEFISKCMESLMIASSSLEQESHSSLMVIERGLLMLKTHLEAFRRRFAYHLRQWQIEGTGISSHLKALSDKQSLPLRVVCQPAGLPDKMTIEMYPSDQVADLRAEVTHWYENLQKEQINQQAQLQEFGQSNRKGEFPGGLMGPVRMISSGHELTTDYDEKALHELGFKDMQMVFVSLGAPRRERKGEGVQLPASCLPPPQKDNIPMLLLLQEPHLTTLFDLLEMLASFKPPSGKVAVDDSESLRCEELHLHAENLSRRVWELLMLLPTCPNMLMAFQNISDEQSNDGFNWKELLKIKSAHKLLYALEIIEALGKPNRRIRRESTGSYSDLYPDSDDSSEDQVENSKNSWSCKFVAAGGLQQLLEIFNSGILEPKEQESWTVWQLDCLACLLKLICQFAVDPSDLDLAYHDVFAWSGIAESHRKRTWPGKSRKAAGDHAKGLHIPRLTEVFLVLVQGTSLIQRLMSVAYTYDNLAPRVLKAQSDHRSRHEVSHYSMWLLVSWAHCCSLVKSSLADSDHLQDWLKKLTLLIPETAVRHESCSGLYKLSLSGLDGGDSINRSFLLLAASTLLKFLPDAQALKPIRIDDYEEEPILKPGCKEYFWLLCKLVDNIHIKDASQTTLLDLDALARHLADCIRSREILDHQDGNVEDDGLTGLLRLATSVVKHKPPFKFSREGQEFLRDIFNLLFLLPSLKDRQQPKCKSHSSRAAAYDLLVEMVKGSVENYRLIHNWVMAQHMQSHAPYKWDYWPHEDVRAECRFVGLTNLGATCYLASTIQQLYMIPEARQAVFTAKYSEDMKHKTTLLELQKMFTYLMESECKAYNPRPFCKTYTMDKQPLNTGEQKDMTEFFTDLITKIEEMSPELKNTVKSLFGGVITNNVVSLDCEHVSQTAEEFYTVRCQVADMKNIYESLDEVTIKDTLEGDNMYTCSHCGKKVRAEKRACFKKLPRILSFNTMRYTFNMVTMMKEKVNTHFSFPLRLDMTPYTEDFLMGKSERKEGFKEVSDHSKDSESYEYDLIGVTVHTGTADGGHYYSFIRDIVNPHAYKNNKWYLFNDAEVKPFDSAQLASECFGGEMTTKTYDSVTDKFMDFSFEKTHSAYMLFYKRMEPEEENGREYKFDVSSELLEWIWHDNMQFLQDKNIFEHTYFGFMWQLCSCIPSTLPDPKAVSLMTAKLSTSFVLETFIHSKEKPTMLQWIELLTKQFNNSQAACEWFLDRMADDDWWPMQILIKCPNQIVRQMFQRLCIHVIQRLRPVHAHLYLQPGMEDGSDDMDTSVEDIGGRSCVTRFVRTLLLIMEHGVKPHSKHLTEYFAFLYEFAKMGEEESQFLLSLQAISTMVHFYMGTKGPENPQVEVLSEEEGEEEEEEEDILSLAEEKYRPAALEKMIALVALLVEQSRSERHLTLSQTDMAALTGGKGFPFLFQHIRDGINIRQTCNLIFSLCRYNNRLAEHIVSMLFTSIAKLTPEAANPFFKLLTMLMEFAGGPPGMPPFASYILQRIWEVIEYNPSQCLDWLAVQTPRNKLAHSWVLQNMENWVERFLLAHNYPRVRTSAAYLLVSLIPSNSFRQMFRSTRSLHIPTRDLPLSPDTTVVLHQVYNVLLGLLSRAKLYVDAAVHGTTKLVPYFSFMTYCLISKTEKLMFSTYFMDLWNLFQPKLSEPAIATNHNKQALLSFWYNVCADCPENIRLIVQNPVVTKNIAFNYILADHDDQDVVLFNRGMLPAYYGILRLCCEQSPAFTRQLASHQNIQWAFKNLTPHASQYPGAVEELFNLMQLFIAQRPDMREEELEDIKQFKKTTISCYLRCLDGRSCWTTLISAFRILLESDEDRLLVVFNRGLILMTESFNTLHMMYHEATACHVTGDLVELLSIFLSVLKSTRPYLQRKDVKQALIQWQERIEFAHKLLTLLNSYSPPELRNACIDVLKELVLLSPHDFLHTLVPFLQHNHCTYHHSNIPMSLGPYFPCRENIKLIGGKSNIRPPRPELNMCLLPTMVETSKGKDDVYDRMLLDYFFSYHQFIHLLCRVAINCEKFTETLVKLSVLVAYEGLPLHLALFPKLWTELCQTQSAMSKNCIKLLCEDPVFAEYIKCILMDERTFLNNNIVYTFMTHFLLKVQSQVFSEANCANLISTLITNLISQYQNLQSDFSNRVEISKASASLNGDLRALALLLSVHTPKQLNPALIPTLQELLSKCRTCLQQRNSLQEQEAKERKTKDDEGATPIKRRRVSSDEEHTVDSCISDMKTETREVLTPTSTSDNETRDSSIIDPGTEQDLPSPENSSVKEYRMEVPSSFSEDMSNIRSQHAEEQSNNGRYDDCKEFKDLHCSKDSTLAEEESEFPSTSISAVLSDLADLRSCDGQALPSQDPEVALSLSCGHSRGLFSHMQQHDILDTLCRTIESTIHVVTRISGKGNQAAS

Cc1ccc(CC(CO)CNC(=O)CCl)cc1 (stereo not given)
inactive: USP34 -0.117 | USP36 -0.19 | USP38 -0.239 | USP39 -0.321 | USP4 -0.14
